Data published in PubChem BioAssay (NCI).
About 83,000 compounds went through this panel and 20% of them were active in at least one assay; those are over-represented in the sample as a whole.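 Each cell line was grown in a 96-well plate and treated with one concentration of compound for 48 hours. Values below 10 were considered active.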 Activity calls are given as the source filed them.

Test system: HL-60(TB) leukemia
Assay: NCI-60 one-dose screen, 48 h (100 = growth as untreated, 0 = no growth, -100 = all killed)
Conditions: 10 µM unless noted
Protocol: Growth inhibition of the HL-60(TB) human tumor cell line is measured as a screen for anti-cancer activity. Cells are grown in 96 well plates and exposed to the test compound for 48 hours. Compounds are tested at a single concentration, which is 10^-5 M for most compounds. The reported endpoint is percent growth (GI% or GIPRCNT), where numbers from 0 - 100% represent growth inhibition, and numbers from -100% - 0 represent cell death. For example, a value of 40 represents 60% growth inhibition. A value of 0 means no net growth occurred over the course of the experiment. A value of -40 indicates 40% of cells at the beginning of the experiment died by the end of the experiment. A value of -100 means all cells are dead at the end of the experiment.
NCI-60 Human Tumor Cell Lines Screen was performed using the standard one-dose NCI protocol, which is described in more detail at https://dtp.cancer.gov/discovery_development/nci-60/default.htm.
Compounds with GIPRCNT values below 10 were considered active. Activity score was based on GIPRCNT using the following formula: […]
Score is 0 for GIPRCNT values of 100 or above, 50 for GIPRCNT values of 0, and 100 for GIPRCNT values of -100.

| Structure (SMILES) | growth |
| --- | --- |
| O=S(=O)(NCCNc1cc(-c2cn(-c3ccccc3)nc2-c2ccccc2)ccn1)c1cccc2ccccc12 | 36.4% (inactive) |
| C=C(C)[C@H]1CC/C(C)=C/CC[C@]2(C)O[C@H]2CC/C(C=O)=C\C1O (stereo not given in full) | 253% (inactive) |
| CC1(c2ccccc2)CO1 (stereo not given) | 105% (inactive) |
| Cc1c(C2=CCCCC2)c2ccccn2c1C(=O)c1cccc(S(=O)(=O)N2CCOCC2)c1 | 132% (inactive) |
| COc1ccc(NC(N)=NCCCOc2ccc(F)cc2)cc1 | 87.7% (inactive) |
| CC12O[C@H](C[C@@H](OC(=O)CCC(=O)O)[C@H]1O)n1c3ccccc3c3c4c(c5c6ccccc6n2c5c31)C(=O)NC4=O | 66.7% (inactive) |
| COc1cc([C@@H]2c3cc4c(cc3[C@H](O)[C@H]3COC(=O)[C@H]23)OCO4)cc(OC)c1OC | -50.2% (active) |
| CO[C@@]12C=C[C@@]34CCC(=O)N3c3ccccc3[C@@H](O1)C4C2 | 96.9% (inactive) |
| O=C(O)c1cn(C2CC2)c2cc(N3CCN(S(=O)(=O)c4ccc(Cl)c(Cl)c4)CC3)c(F)cc2c1=O | -38.3% (active) |
| Fc1ccc(Nc2ccc3c(OCCCN4CCOCC4)cccc3n2)cc1F | 85.3% (inactive) |
| OC(Cc1cc(CC(O)(C(F)(F)F)C(F)(F)F)nc(CC(O)(C(F)(F)F)C(F)(F)F)c1)(C(F)(F)F)C(F)(F)F | -24.5% (active) |
| O=C1c2cccnc2-c2ncccc21 | 95.4% [100 µM] (inactive) |
| Cc1ccc(-c2nn(Cc3cn(-c4cc(C)nc5ccccc45)nn3)c3ncnc(N)c23)cc1 | 83.1% (inactive) |
| CC(=O)OC[C@]12CC[C@H]3[C@@H](C[C@H]4O[C@]45CC=CC(=O)[C@]35C)[C@]1(O)CC[C@@]2(O)[C@@](C)(O)C1CC(C)=C(C)C(=O)O1 (stereo not given in full) | -11.8% (active) |
| CCCn1c2cc(OCc3cn(-c4ccc(Br)cc4)nn3)ccc2c2ccnc(C)c21 | -61.3% (active) |
| CN(C)c1ncnc2c1ncn2C1CCCCO1 (stereo not given) | 96.3% (inactive) |
| COc1cc(C(=O)c2c(-c3ccccc3)oc3c(OC)cccc23)cc(OC)c1OC | -6.56% (active) |
| COc1ccc(C(=O)c2sc3nc4c(c(C(F)(F)F)c3c2N)CN(C(C)=O)CC4)cc1OC | 98.7% (inactive) |
| O=C(/C(=N/O)S(=O)(=O)c1ccccc1)c1cccs1 | 90.9% (inactive) |
| O=C1OCC2=C1C(c1cccc(F)c1)c1cc3c(cc1N2CCO)OCCO3 (stereo not given) | -34.5% (active) |

| Structure (SMILES) | growth |
| --- | --- |
| C=C(OC(C)=O)c1ccccc1 | 72.9% (inactive) |
| O=C(NCCCNS(=O)(=O)c1ccc(Cl)cc1)Nc1ccc(-n2cc(-c3ccncc3)c(-c3ccc(Cl)c(O)c3)n2)cc1 | 16.3% (inactive) |
| CCCCCCCCCCCC[n+]1ccccc1 | -49.7% (active) |
| COc1cc2c(cc1NC(=O)C(F)(F)F)-c1ccc(NC(=O)C(F)(F)F)cc1C2 | 99.3% (inactive) |
| COc1c2occc2c(OC)c2c(=O)c(-c3cc(-c4ccc(F)cc4)c(C#N)c(N)n3)c(C)oc12 | 54.7% (inactive) |
| Brc1ccc(-c2csc(Nc3ccccn3)n2)cc1 | 79.2% (inactive) |
| CC(=O)c1cc2c(N)c(C(=O)Nc3cccc4c3OCCO4)sc2nc1C | 86.8% (inactive) |
| CC12O[C@H](C[C@@H](O)[C@H]1O)n1c3ccccc3c3c4c(c5c6ccccc6n2c5c31)C(=O)N(CCCN)C4=O | 4.62% (active) |
| NNC(=O)Cc1ccccc1 | 73.1% (inactive) |
| CCc1ccccc1-n1[nH]c(C)c(C=N)c1=O | 98.3% (inactive) |
| O=[N+]([O-])CC(O)c1ccccc1 (stereo not given) | 99.4% (inactive) |
| C=C1C(=O)O[C@H]2[C@H]1CC/C(COC(=O)c1ccc(C(=O)O)s1)=C\CC[C@@]1(C)O[C@@H]21 | -31.4% (active) |
| Cc1c(C(=O)N[C@@H](Cc2ccccc2)C(=O)C(=O)NCc2ccc(F)cc2)[nH]c2ccccc2c1=O | 96.8% (inactive) |
| CC(=O)Oc1c(Cl)cccc1-c1ccccc1 | 99.6% (inactive) |
| Cc1ccc(N(CC(=O)Nc2ccc(S(=O)(=O)NC3CCN(C)CC3)cc2)S(=O)(=O)c2ccc(Cl)cc2)cc1 | 75.7% (inactive) |
| O=C(C(Br)C(Br)c1ccccc1)C(Br)C(Br)c1ccccc1 (stereo not given) | -49.7% (active) |
| CCCCCCCCCCCCCCn1c2ccccc2c2c3c(c4c5cc(OC)ccc5oc4c21)C(=O)NC3=O | 115% (inactive) |
| C=C(C)[C@@H]1CC[C@]2(C(=O)N3CCN(C)CC3)CC[C@]3(C)[C@H](CC[C@@H]4[C@@](C)(CCC(=O)O)[C@H](C(=C)C)CC[C@]43C)[C@@H]12 | 82.5% (inactive) |
| FC(F)c1nc2ccccc2n1-c1nc(N2CCOCC2)nc(N2CCOCC2)n1 | 15.1% (inactive) |
| CCS(=O)(=O)OCCCl | 86.7% (inactive) |
